Test [1] concerns zebrafish Estrogen Receptor (ESR2A), gene 317734. Nature of the test: ATG_zfER2a_XSP1: Attagene TRANS-FACTORIAL Multi-Species (XSP1) HepG2 Assay for zebrafish Estrogen Receptor (ESR2A) (AID 2283778). An outline of the steps: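 Reporter transcripts were quantified by RT-PCR, 6-FAM labelling, HpaI digestion and capillary electrophoresis after 24 h dosing. The cells were HepG2 transiently carrying a zebrafish ER2a–Gal4 construct plus multiplexed UAS reporters; medium contained 3 nM 6-alpha-fluorotestosterone.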

Test [2] has as its target chicken Estrogen Receptor (ESR1), ESR1 (gene 396099) (UniProt P06212). Nature of the test: ATG_chERa_XSP1: Attagene TRANS-FACTORIAL Multi-Species (XSP1) HepG2 Assay for chicken Estrogen Receptor (ESR1) (AID 2283779). The method in brief: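 Trans-activation of an exogenous chicken ERα–Gal4 chimera read as reporter transcript (RT-PCR, fluorescent labeling, capillary electrophoresis) after 24 h compound exposure of transfected HepG2; medium held 3 nM 6-alpha-fluorotestosterone. Positive-direction fit against DMSO.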

For test [3], the system named is turtle Estrogen Receptor (ESR1), gene 101933533. Nature of the test: ATG_trERa_XSP1: Attagene TRANS-FACTORIAL Multi-Species (XSP1) HepG2 Assay for turtle Estrogen Receptor (ESR1) (AID 2283781). An outline of the steps:
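Transactivation measured 24 h post-dose as reporter mRNA (RT-PCR, fluorescent capillary electrophoresis) from an NR-Gal4 turtle ER construct in HepG2. Medium included 3 nM 6-alpha-fluorotestosterone; increase over DMSO fitted.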

Test [4] relates to turtle Androgen Receptor (AR), gene 101947425. Briefly: ATG_trAR_XSP1: Attagene TRANS-FACTORIAL Multi-Species (XSP1) HepG2 Assay for turtle Androgen Receptor (AR) (AID 2283786). Here is the method:
ATG_XSP1_multi-species_TRANS is a cell-based, multiplexed assay created by modifying the existing Attagene TRANS-FACTORIAL system to include a panel of nuclear receptors from some or all the following species: human (Homo sapiens), mouse (Mus musculus), frog (Xenopus laevis), zebrafish (Danio rerio), chicken (Gallus gallus), and turtle (Chrysemys picta). The ECOTOX-FACTORIAL format uses HepG2, a human liver cell line, with measurements taken at 24 hours after chemical dosing in a 24-well plate. Xsp1 included 3 nM 6-alpha-fluorotestosterone to partially stimulate the androgen receptor.ATG_trAR_XSP1 is one of 29 assay components measured or calculated from the ATG_XSP1_multi-species_TRANS assay. It is designed to make measurements of mRNA induction, a form of inducible reporter, as detected with fluorescence intensity signals by Reverse transcription polymerase chain reaction (RT-PCR) and Capillary electrophoresis technology.The assay endpoint ATG_trAR_XSP1 was analyzed in the positive analysis fitting direction relative to DMSO as the negative control and baseline of activity. […] Furthermore, this assay endpoint can be referred to as a primary readout, because this assay has produced multiple assay endpoints where this one serves a reporter gene function. […]

In test [5] the target is Estrogen receptor beta (Homo sapiens) (UniProt Q92731). Briefly: ATG_hERb_XSP1: Attagene TRANS-FACTORIAL Multi-Species (XSP1) HepG2 Assay for human Estrogen Receptor (ESR2) (AID 2283788). The method in brief: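 HepG2 cells transiently transfected with multiplexed GAL4-UAS reporter units carrying chimeric human ERβ-Gal4; 24 h compound exposure with 3 nM 6-alpha-fluorotestosterone present. Reporter mRNA quantified by RT-PCR, FAM labelling and capillary electrophoresis; gain-of-signal fitted versus DMSO.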
Sequence of Estrogen receptor beta (Homo sapiens) (Q92731 whole entry, looked up, the tested form may be a part): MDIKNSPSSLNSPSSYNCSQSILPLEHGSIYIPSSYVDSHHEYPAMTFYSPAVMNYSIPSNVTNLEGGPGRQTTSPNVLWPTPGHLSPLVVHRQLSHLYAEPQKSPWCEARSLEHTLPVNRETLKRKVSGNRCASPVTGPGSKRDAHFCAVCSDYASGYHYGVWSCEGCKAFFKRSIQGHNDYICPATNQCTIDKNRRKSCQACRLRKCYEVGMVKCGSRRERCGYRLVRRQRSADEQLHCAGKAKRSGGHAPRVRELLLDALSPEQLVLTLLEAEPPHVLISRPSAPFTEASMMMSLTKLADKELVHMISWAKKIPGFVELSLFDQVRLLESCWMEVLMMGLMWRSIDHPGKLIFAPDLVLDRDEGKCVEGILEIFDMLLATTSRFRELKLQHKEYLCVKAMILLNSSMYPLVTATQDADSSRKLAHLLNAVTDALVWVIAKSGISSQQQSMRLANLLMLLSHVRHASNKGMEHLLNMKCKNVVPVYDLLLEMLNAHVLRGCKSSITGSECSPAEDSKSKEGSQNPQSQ

The nature of test [6]: ATG_M_06_XSP1: Attagene TRANS-FACTORIAL Multi-Species (XSP1) HepG2 Assay for M06 Transcription Factor (Internal Marker) (AID 2283790). The method in brief:
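This background-control readout tracks M06 reporter mRNA, measured by RT-PCR and capillary electrophoresis. HepG2 cells transiently carrying the GAL4-UAS reporter panel were dosed for 24 h with 3 nM 6-alpha-fluorotestosterone added for partial AR stimulation; increases were scored relative to DMSO.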

A short description of test [7]: ACEA_ER_AUC_viability: ACEA Biosciences xCELLigence Real-Time Cell Analysis on Estrogen Receptor Agonism for Viability (AID 2283782).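 Further: hit means loss of impedance signal meaning reduced cell growth or viability.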 The method in brief:
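Viability endpoint: reduced impedance area under the curve relative to DMSO, recorded by real-time electrode sensing over ~80 h of continuous exposure. Duplicate plates of T47D in hormone-depleted medium; eight concentrations, 1:4 dilutions, 100 uM maximum.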

The target in test [8] is AR (gene 367) (UniProt P10275). Briefly: ACEA_AR_agonist_80hr: ACEA Biosciences xCELLigence Real-Time Cell Analysis on Androgen Receptor Agonism for Proliferation (AID 2283783).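 Further: hits increase impedance growth signal above DMSO baseline.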 The method in brief: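 Eight concentrations, 1:4 serial dilution from a 100 uM final top, in biological duplicate. Impedance-based real-time growth of 22Rv1 cells after overnight baseline, recorded hourly and read at 80 hours. Controls: testosterone, MG132, assay media.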
Sequence of AR (gene 367) (P10275 whole entry, looked up): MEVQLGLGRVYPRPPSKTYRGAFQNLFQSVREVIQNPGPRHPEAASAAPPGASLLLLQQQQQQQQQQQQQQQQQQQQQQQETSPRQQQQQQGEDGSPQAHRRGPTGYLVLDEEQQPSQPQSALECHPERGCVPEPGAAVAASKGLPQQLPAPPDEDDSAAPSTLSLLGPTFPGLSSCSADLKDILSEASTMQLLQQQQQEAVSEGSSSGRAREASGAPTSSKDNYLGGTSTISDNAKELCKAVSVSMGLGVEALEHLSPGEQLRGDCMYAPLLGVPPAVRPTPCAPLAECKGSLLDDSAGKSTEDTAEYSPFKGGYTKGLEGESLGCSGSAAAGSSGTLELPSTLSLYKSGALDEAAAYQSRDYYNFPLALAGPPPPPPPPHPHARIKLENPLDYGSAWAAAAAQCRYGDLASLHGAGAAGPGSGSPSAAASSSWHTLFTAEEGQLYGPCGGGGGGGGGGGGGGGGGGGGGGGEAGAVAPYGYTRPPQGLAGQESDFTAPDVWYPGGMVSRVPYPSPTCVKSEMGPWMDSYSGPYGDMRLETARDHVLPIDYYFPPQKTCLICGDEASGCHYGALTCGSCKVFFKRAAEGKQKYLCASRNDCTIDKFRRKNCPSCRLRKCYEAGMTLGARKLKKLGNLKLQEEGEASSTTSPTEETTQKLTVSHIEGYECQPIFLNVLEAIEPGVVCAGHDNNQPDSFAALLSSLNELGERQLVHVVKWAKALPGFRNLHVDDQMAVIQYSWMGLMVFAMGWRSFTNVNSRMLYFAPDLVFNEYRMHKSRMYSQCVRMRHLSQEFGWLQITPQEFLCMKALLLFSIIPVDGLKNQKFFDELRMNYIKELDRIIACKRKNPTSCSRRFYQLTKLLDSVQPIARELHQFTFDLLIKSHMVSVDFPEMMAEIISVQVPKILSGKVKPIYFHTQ

Test [9] addresses AR (gene 367) (UniProt P10275). Nature of the test: ACEA_AR_antagonist_80hr: ACEA Biosciences xCELLigence Real-Time Cell Analysis on Androgen Receptor Antagonism for Proliferation (AID 2283787).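 Further: 22Rv1 human prostate cancer cells with growth followed by electrical impedance; hits lower the impedance growth signal relative to DMSO.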 An outline of the steps: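 Impedance-based real-time growth of 22Rv1 prostate cells, read 80 h after dosing. Eight concentrations, 1:4 series, top 100 uM final (0.5% DMSO), n = 2; signal decrease scored against DMSO.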

A short description of test [10]: STM_H9_NormalizedViability: Cytotoxicity Assessment at 120 hours in the Stemina devTOX quickPredict H9 human embryonic stem cell (hESC)-based Assay (AID 2283784). An outline of the steps: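 Viability endpoint: background-corrected CellTiter-Fluor RFU expressed relative to the 0.1% DMSO mean on each plate. Undifferentiated H9 cells were treated with daily re-dosing and media change, and loss of signal was fitted.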

SMILES strings stand for the structures. Records with an inconclusive call do not appear. The source made the active and inactive calls. How the source made its calls: active means hit-call score of the fitted dose curve at least 0.9, where 1 is the maximum; inconclusive means response in the unintended direction; inactive means score below 0.9.

Sequence of chicken Estrogen Receptor (ESR1), ESR1 (gene 396099) (P06212 whole entry, looked up, the tested form may be a part): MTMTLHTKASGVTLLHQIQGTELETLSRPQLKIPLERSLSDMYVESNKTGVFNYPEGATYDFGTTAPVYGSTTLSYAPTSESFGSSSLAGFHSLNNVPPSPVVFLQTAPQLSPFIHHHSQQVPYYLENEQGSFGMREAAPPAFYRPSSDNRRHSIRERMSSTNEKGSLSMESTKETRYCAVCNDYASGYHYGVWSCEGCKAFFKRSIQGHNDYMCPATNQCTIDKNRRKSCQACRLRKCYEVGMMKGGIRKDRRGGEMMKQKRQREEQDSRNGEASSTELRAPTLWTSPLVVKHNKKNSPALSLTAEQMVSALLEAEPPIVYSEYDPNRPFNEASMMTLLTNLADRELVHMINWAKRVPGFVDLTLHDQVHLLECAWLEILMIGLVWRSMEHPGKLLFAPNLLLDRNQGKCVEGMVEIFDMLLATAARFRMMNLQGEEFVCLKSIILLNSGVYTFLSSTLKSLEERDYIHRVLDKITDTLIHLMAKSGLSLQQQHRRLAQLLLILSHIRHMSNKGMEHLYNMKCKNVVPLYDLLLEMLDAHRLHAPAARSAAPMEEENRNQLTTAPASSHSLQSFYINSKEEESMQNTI

For orientation: AC50 means the concentration at which the activity in the assay is half-maximal. `CCCCC(CC)COC(=O)c1ccc(O)cc1` (stereo unspecified): the AC50 in test [1] was 1.41 µM (active); in test [2], 2.3 µM (active); in test [3], 3.59 µM (active). In addition, the outcome in test [4], in test [5] and in test [6] was inactive.

On to `C=CCCCCCCCCCC`, for which the compound was classed as inactive in test [7]. As for `CC(C)CCCCCCCCCCCCCCC(=O)O`, the AC50 in test [7] was 50 µM (active). Take `COc1cccc(OC)c1O`: the call in [7] was inactive.

`CCCCCCC(C)(C)S`: the outcome in test [7] was inactive.

Consider `C=C1CC[C@H](O)C/C1=C/C=C1\CCC[C@]2(C)[C@@H]([C@H](C)/C=C/[C@H](C)C(C)C)CC[C@@H]12`, for which, in test [7], the AC50 is 79.1 µM (active). As for `CCCCCCCCCCCC(=O)OCC(O)CO` (stereo unspecified), the AC50 in test [7] is 50 µM (active). With `C=C1C[C@]23C[C@@]1(O)CC[C@H]2[C@@]12C=C[C@H](O)[C@@](C)(C(=O)O1)[C@H]2[C@@H]3C(=O)O`, the outcome in test [7] was inactive.

Take `CCC1CCCCC1`: the half-maximal activity concentration (AC50) in [7] was 75.8 µM (active). For the compound `OCCCCC(O)CO` (stereo unspecified), the outcome in test [7] was inactive. `CCCCCCCCCC(C)C=O` (stereo unspecified): in test [7], the compound was classed as inactive. As to `C=CC(C)(O)CCC=C(C)C` (stereo unspecified), in [7], the compound was classed as inactive. Take `CCCN(CCC)S(=O)(=O)c1ccc(C(=O)O)cc1`: the call in test [7] was inactive. As for `COc1ccccc1[N+](=O)[O-]`, the result in [7] was inactive.

With `CC(C)(C)c1ccc(C(=O)O)cc1`, the AC50 in [7] is 50 µM (active).

As to `O=CN1CCOCC1`, the outcome in test [7] was inactive. For the compound `Cc1ccc(OC(=O)c2ccccc2O)cc1`, the AC50 in test [7] was 50 µM (active).

In the case of `CCCC(=O)OC(C)(C)Cc1ccccc1`, the call in [7] was inactive. Regarding `C=C(C#N)C(=O)OCC`, in test [7], the AC50 was 78.9 µM (active). Consider `CCOc1ccc(N=Nc2ccc(C=Cc3ccc(N=Nc4ccc(OCC)cc4)cc3S(=O)(=O)O)c(S(=O)(=O)O)c2)cc1`, for which the call in test [7] was inactive. Still for that read-out and setting: as for `CCCCCC(=O)CC`, the entry is “inactive”; as for `N#Cc1cscn1`, “inactive”; as for `O=C(O)c1ccc(O)cc1`, “inactive”. Still for that read-out and setting: as for `CCOC(=O)CN`, the entry is “inactive”; as for `C1=CC2C3C=CC(C3)C2C1` (stereo unspecified), “inactive”. On to `C=C(CC(=O)O)C(=O)O`, for which the compound was called inactive in test [7]. For `CCOc1ccccc1O`, the call in [7] was inactive. Turning to `O=[N+]([O-])c1ccc(O)cc1C(F)(F)F`, the AC50 in [7] is 86.6 µM (active). For the compound `CC1C2CC(CC2C2CCCC(O)C2)C1(C)C` (stereo unspecified), the AC50 in test [7] was 84.8 µM (active).

Take `COc1ccc(N=Nc2cc(C)c(N=Nc3ccc(S(=O)(=O)O)cc3)cc2OC)cc1`: the compound was called inactive in [7]. For the compound `CC(=O)C(C)O` (stereo unspecified), the compound was classed as inactive in test [7]. Still for that read-out and setting: as for `COS(=O)(=O)O`, the entry is “inactive”. For `C=C(C)CNCC`, in [7], the AC50 was 25.7 µM (active).

For the compound `C=C(C)C1CC=C(C)C(=O)C1` (stereo unspecified), the AC50 in [7] is 68.2 µM (active). Regarding `CN1C(=O)c2ccccc2C1=O`, the outcome in test [7] was inactive. As for `CCN(CCC#N)c1ccc(N=Nc2ccc([N+](=O)[O-])cc2)cc1`, in [7], the call was inactive.

On to `CC=Cc1ccc(OC)c(OC)c1`, for which the call in test [7] was inactive. Turning to `CCCCCCCCCCCCN1CCCCCC1=O`, the AC50 in [7] was 31.3 µM (active). As to `CC(=O)O[C@@H]1C[C@@H]2CC[C@@]1(C)C2(C)C`, the call in [7] was inactive. For the compound `COC(=O)C=C(C)CCC=C(C)C`, the result in test [7] was inactive.

As to `CCc1ccc(O)c(OC)c1`, the call in [7] was inactive. Turning to `CC(=O)O[C@H]1C[C@@H]2CC[C@@]1(C)C2(C)C`, the compound was classed as inactive in test [7], in [8] and in test [9].

As for `CS(=O)(=O)OCCCCOS(C)(=O)=O`, the compound was classed as inactive in [7]. Besides, in [10], the AC50 is 23.6 µM (active).

The values are drawn from PubChem BioAssay (EPA / NIEHS).
